# According to PubChem BioAssay AID504700 (The Scripps Research Institute Molecular Screening Center, 2011):
# Out of some 340,000 compounds screened, about 270 (0.079%) were called active.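 The calls were made as follows: active = activation above a cutoff set at the mean over all compounds plus 3 SD (cut at about 18% in these data); inactive = the rest.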 The list comes from a sample in which actives are over-represented; it also holds similar structures and randomly drawn compounds. Where a SMILES comes first, the peptide text is derived from it.
# Target: cAMP-dependent protein kinase catalytic subunit beta (Homo sapiens) + cAMP-dependent protein kinase type II-beta regulatory subunit (Homo sapiens) (UniProt P22694+P31323)
# Sequence (P31323 whole entry, looked up, other chains not shown): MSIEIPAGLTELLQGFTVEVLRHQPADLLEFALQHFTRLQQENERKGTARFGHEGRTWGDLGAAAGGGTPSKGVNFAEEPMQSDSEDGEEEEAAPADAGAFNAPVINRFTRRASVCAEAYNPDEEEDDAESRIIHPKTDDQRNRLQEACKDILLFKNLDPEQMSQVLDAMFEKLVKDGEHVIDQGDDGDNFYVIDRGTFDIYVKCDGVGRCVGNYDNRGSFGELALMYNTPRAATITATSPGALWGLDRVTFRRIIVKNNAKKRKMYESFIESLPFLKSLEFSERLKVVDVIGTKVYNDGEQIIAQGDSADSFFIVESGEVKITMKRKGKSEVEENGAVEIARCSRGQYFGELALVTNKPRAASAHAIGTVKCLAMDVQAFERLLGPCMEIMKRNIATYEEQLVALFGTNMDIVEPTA
# Experiment: compounds dissociating PKAc from R2B subunit – biochemical, fluorescence polarization, Cy5-IP20, human, primary screen (AID 504700);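 also: higher means more holoenzyme dissociation and a rise in polarization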
# Details: PKA-R2B holoenzyme dissociation, at 11.4 µM, active compounds read high, 0% DMSO only, 100% 113 µM cGMP, R2B truncated from residue 108, S112A mutant
row,SMILES,activation
1,O=C(c1ccc(CS(=O)Cc2ccccc2Cl)o1)N1CCN(c2ccccc2)CC1 (stereo unspecified),2.13% (inactive)
2,COc1ccc(C(=O)OCC(=O)Nc2cc(C)on2)cc1F,1.88% (inactive)
3,COc1ccc(C/C(C)=N/NC(=O)c2ccncc2)cc1,18.7% (active)
4,CC(=O)Nc1ccc2nc(NC(=O)CS(=O)(=O)c3ccc(F)cc3)sc2c1,-8.48% (inactive)
5,C[C@@H]1CN([C@H](C)CO)C(=O)CCCn2nncc2CO[C@@H]1CN(C)C(=O)OCc1ccccc1,-4.31% (inactive)
6,COc1ncnc2c1ncn2CCCNCCN1CCOCC1,4.38% (inactive)
7,CCCC(=O)Nc1ncnc2c1ncn2[C@@H]1O[C@@H]2OP(=O)(O)OC[C@H]2[C@H]1OC(=O)CCC,42.6% (active)
8,COc1ccc(-c2cnc3c(c2)C(=O)N([C@H](C)CO)C[C@@H](C)[C@H](CN(C)Cc2ccccc2)O3)cc1,5.52% (inactive)
9,O=C1NC(Cc2ccccc2)c2nc3ccc(Br)cc3c(=O)n2-c2cc3ccccc3cc21 (stereo unspecified),-6.52% (inactive)
10,CC(=O)c1ccc(OCC(=O)N(C)C2CCS(=O)(=O)C2)cc1 (stereo unspecified),-5.08% (inactive)
11,COC(=O)C[C@H]1C[C@@H]2c3cc(N(C)C)ccc3O[C@@H]2[C@H](CO)O1,5.15% (inactive)
12,Cc1cn([C@H]2C[C@H](O)[C@@H](CNC(=O)[C@H](N)Cc3cccnc3)O2)c(=O)[nH]c1=O,3.26% (inactive)
13,COc1ccc(S(=O)(=O)N2CCCCC2)cc1C(=O)NC1CCS(=O)(=O)C1 (stereo unspecified),-9.4% (inactive)
14,CSc1ncnc2c1ncn2CCCNCC(C)c1ccccc1 (stereo unspecified),-3.46% (inactive)
15,Cc1ccc([C@H]2N[C@]3(CCCN(CC4CCCCC4)C3=O)[C@H]3C(=O)N(Cc4ccccc4)C(=O)[C@@H]23)cc1,-3.62% (inactive)
16,COC(=O)C[C@H]1C[C@@H]2c3cc(NC(=O)Nc4ccccc4)ccc3O[C@@H]2[C@@H](CO)O1,6.99% (inactive)
17,Cc1ccc(S(=O)(=O)N2CCCCC2)cc1NC(=O)CCNC(=O)c1ccccc1Cl,16.1% (inactive)
18,Cc1ccc(S(=O)(=O)N2C[C@H]3n4c(=O)ccc(=O)n4C[C@H](OC(=O)NC4CCCC4)[C@@]3(O)C2)cc1,8.63% (inactive)
19,COc1ccc(N(CC(=O)NCc2ccc(F)cc2)C(=O)CCC(=O)Nc2nccs2)cc1,-12.4% (inactive)
20,CCCCN1CC(C)(C)[C@H](CC(=O)Nc2ccc(Br)cc2)C1=O,-7.25% (inactive)
21,Cc1sc2nc(-c3ccccc3F)oc(=O)c2c1C,-7.56% (inactive)
22,Cc1ccn2c(-c3csc(Nc4ccc(C(=O)O)cc4)n3)c(C)nc2c1,-9.54% (inactive)
23,CC1(C)CN(CCc2ccccc2)C(=O)[C@H]1CC(=O)Nc1ccc(Br)cc1,-0.64% (inactive)
24,COC(=O)[C@H]1C[C@H](OC(=O)NCc2ccccc2)[C@@]2(O)CN(S(=O)(=O)c3ccc(C)cc3)CC2[C@H]1C(=O)OC (stereo partly specified),1.85% (inactive)
25,CCOc1cc(/C=N/NC(=O)c2ccncc2)cc(Br)c1O,-1.34% (inactive)
26,O=S(=O)(NCCc1ccncc1)c1ccccc1,-6.62% (inactive)

row,SMILES,activation
1,COc1cccc(Nc2nnc(SCC(=O)N3CC(=O)Nc4ccccc43)s2)c1,-4.91% (inactive)
2,O=C(CNC(=O)c1ccco1)OCC(=O)c1ccccc1,3.42% (inactive)
3,O=C(CNC(=O)c1ccccc1)NCC(=O)OCC(=O)c1ccccc1 (HELM PEPTIDE1{[O=C(c1ccccc1)[*:2]].G.G.[O=C(CO[*:1])c1ccccc1]}$$$$V2.0),22.6% (active)
4,O=C(C1CCCO1)N1CCN(C(=O)C23CC4CC(CC(C4)C2)C3)CC1 (stereo unspecified),7.92% (inactive)
5,CC(C)N=C1CCCC1C(=S)SSC(=S)C1CCCC1=NC(C)C (stereo unspecified),-0.99% (inactive)
6,Cc1nn(Cc2ccccc2)c(C)c1C(=O)NCCN1C(=O)S/C(=C\c2ccc(F)cc2)C1=O,-11.8% (inactive)
7,CCN(CC(=O)Nc1ccc(NC(C)=O)cc1)C(=O)C1CC(=O)N(c2ccc3c(c2)OCCO3)C1 (stereo unspecified),1.33% (inactive)
8,CN(Cc1ccccc1)C(=O)CCC1CCN(C(=O)c2ccco2)CC1,2.88% (inactive)
9,CC1=C(C(=O)N(C)C)CC(CC(=O)NCCN2CCOCC2)C(=O)N1Cc1ccccc1 (stereo unspecified),10.5% (inactive)
10,COc1cc2c(=O)n(C)c3ccccc3c2cc1OC,-7.59% (inactive)
11,O=C1OCCC1=COCCCCOC=C1CCOC1=O,3.03% (inactive)
12,N#Cc1ccccc1CN1C(=O)S/C(=C/c2cccn2-c2cccc(C(=O)O)c2)C1=O,24.5% (active)
13,O=C(COC(=O)c1cncc(Br)c1)Nc1ccc(S(=O)(=O)N2CCOCC2)cc1,-6.43% (inactive)
14,COCC1CCCCN1C(=O)c1cc(COc2ccc(C)c(C)c2)on1 (stereo unspecified),-6.78% (inactive)
15,COc1ccc(C(=O)NCC2CCCO2)cc1S(=O)(=O)NCc1ccc(Cl)cc1 (stereo unspecified),-8.65% (inactive)
16,COc1cc(C)c(CN2CCN(C(=O)CCC(=O)c3ccc(C)s3)CC2)cc1OC,-4.23% (inactive)
17,C[C@@H]1CN([C@@H](C)CO)S(=O)(=O)c2ccc(C#Cc3cccc(F)c3)cc2O[C@H]1CN(C)S(=O)(=O)c1cn(C)cn1,7.01% (inactive)
18,O=C(c1ccccc1)N1CCN(c2cc(-c3ccccc3)nc3cc(-c4cccc(Cl)c4)nn23)CC1,-2.44% (inactive)
19,Cc1noc(C)c1NC(=O)N(C)C[C@@H]1Oc2cc(Br)ccc2S(=O)(=O)N([C@@H](C)CO)C[C@H]1C,-6.5% (inactive)
20,CC(C)(C)c1nnc(N/N=C/c2ccc(O)cc2)n(N)c1=O,21.1% (active)
21,O=C(NCCS(=O)(=O)N1CCN(c2ccccc2)CC1)c1cc(=O)c2ccccc2o1,-13.1% (inactive)
22,C/C(COc1ccccc1)=N\NC(=O)c1nnn(-c2nonc2N)c1-c1ccc(C)cc1,-17.1% (inactive)
23,O=C(COC(=O)Cc1ccc(Cl)cc1Cl)NCc1ccco1,-1.41% (inactive)
24,O=C(NCCOc1ccccc1)N1[C@H]2CC[C@@H]1C=C(c1ccc(F)cc1OCc1ccccc1)C2,-0.02% (inactive)
25,Cc1nonc1C(=O)N/N=C/c1ccc(O)cc1,-0.48% (inactive)
